About 83,000 compounds went through this panel and 20% of them were active in at least one assay; those are over-represented in the sample as a whole.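 Percent growth is the endpoint: 0 to 100 indicates growth inhibition (40 means 60% inhibition), 0 means no net growth, and negative values indicate cell death.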 Values without a mark were called inactive. Activity calls are given as the source filed them. How the source made its calls: active means growth percent below 10; inactive means the rest.

This experiment has as its system MALME-3M melanoma. The experiment can be described thus: NCI-60 one-dose screen, 48 h (100 = growth as untreated, 0 = no growth, -100 = all killed). The conditions noted are these: 10 µM unless noted.
Turning to `CCCCn1cc(C(=O)/C(C#N)=C/c2cc3ccccc3nc2Cl)c2cc(OC)ccc21`, the growth is 88.6%.
Regarding `CCCCNCCc1ccccn1`, the growth was 101%.
To `CC(=O)C1C(=O)N(C)C(=O)N(C)C1=O` belongs 114%; to `CC1(C)N=C(N)N=C(N)N1c1cccc(C(=O)Nc2cccc(S(=O)(=O)F)c2)c1`, 88.9%.
Next, `C[C@]12CC[C@@H]3C4=C(CC[C@H]3[C@@H]1CC[C@@H]2O)CC(=O)CC4`: 116%.
As to `Oc1ccccc1OB(Oc1ccccc1O)N(CCCl)CCCl`, the growth was 89.9%.
Next, `COc1ccc(-c2ccc(OC)c(OC)c2OC)cc1`: 33.2%; `CC1(C)N=C(N)N=C(N)N1c1ccc(CCCCc2ccc(S(=O)(=O)F)cc2)c(Cl)c1`: 44.3%; `COc1ccc(C2=NN(c3ccccc3)C(c3sc(N(CCCl)CCCl)nc3Cl)C2)cc1` (stereo not given): 99.3%.
For the compound `N#CC1c2ccccc2C=CN1C(=O)c1ccc(N(CCCl)CCCl)cc1` (stereo not given), the growth was 85.4%.
Next, `CSc1ccccc1NP1(=O)OCC(C)([N+](=O)[O-])CO1` (stereo not given): 120%.
As for `Cc1ccc(N)cc1[As]=[As]c1cc(N)ccc1C` (stereo not given), the growth was -90.7% (active).
In the case of `C/C(=N/OC(=O)N(C)C)c1cc(Cl)ccc1Cl`, the growth was 95.9%.
Next, `CC1(C)N=C(N)N=C(N)N1c1ccc(CCCCc2ccc(S(=O)(=O)F)cc2)cc1`: 52.8%.
Regarding `Cc1ccc(C(=O)C2CN(C)CCC2(O)c2ccc(C)cc2)cc1` (stereo not given), the growth was 120%.
Next, `O=S(=O)(O)c1ccc(-c2ccc([As](=O)(O)O)cc2)cc1`: 101%.
`O=C1NC(=O)C(CN2C(=O)C3(c4ccccc42)[C@H](Cl)C(=O)N3c2ccccc2)C(=O)N1` (stereo not given in full): the growth is 95.4%.
Next, `O=[N+]([O-])c1cc([N+](=O)[O-])c(Cl)c(Cl)c1Cl`: -48.1% (active).
With `C=CCC1(CC)C(=O)NC(=S)NC1=O`, the growth was 108%.
To `C/C(=N/OC(=O)N(C)C)c1ccc(Cl)cc1Cl` belongs 97.6%; to `CCC[CH2][Sn]([CH2]CCC)([CH2]CCC)[O]C(=O)CC`, -75.8% (active); to `O=C(NCc1ccc([N+](=O)[O-])cc1)Nc1ccc(S(=O)(=O)F)cc1`, 78.7%.
To `n1nc(-c2nonc2-c2nn[nH]n2)n[nH]1` belongs 106%; to `CNC(=O)Oc1ccccc1-c1ccccc1`, 102%; to `CC1(C)N=C(N)N=C(N)N1c1ccc(OCCCCOc2ccc(S(=O)(=O)F)cc2)c(Cl)c1`, 45.9%.
To `CCCCOC(=O)c1ccccc1C(=O)O.CCCCOC(=O)c1ccccc1C(=O)O.[Cu+2]` belongs 83.3%; to `O=[N+]([O-])c1ccc2cnn(CSP(=S)(c3ccccc3)c3ccccc3)c2c1`, 55.3%.
For the compound `NC(=O)C(Cl)Cl`, the growth was 96.6%.
To `CCN(CC)c1ccc(C=C2C(=O)NC(=S)NC2=O)cc1` belongs 123%; to `Clc1ccc(SSC(Cl)(Cl)Cl)cc1`, 95.7%; to `[O]=[Sn]([CH]1CCCCC1)[CH]1CCCCC1`, -72.2% (active).
Take `ClCCN(CCCl)c1nc(Cl)c(C2CC(c3ccccc3)=NN2c2ccccc2)s1` (stereo not given): the growth is 113%.
As for `CC(=O)C1CCC2C3CC=C4CC(OC(=O)Cc5ccc(N(CCCl)CCCl)cc5)CCC4(C)C3CCC12C` (stereo not given), the growth was 109%.
As to `Cc1ccccc1O`, the growth was 115%.
Next, `O=[N+]([O-])c1ccccc1N1CCNCC1`: 89%.

The values are drawn from PubChem BioAssay (NCI).
